Only some compounds are listed: those with a hit (about 19% of all), similar ones and a draw of the others.
MARV entry inh = blocks Marburg virus binding to or entry into cells. 1.8% of 300,000 active. Marburg virus pseudotyped entry inhibition, cell reporter. AID 540276. Potency, µM (highest dose often 37.8 µM), for the others: top-dose activity change, negative = inhibition, hits mostly inhibitors; calls by dose curve; tested in HEK293 cells; also: potency is read from the fitted curve at half-maximal effect; % is scaled to controls: 0 for no effect and ±100 for the full control effect
Pf growth 96h = P. falciparum growth inhibition at 96 hours; P. falciparum luciferase reporter growth, 96 h; Potency, µM (series often up to 28.7 µM), for inactives: at the highest dose activity change, negative = inhibition, most hits filed as inhibitors; 6.9% of 320,000 active; AID 504834; also: potency is read from the fitted curve at half-maximal effect; % is scaled to controls: 0 for no effect and ±100 for the full control effect
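Plates of compound plus infected erythrocytes (2% hematocrit, 0.05% parasitemia final) incubate 96 hours, 37 C, 5% CO2. Detection reagent added; reduced luminescence from the parasites' luciferase reporter flags inhibition.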
Cycloheximide cs = counter-screen for Shiga toxin inhibitors: cycloheximide protein synthesis inhibition; cell reporter, cycloheximide protein synthesis inhibition counterscreen; max response, %; 12% of 300,000 active; AID 2314; in the data active = max response mostly above about 13%, no sharp cut-off; inactive = mostly below about 14%; also: read at 38.3 µM for the half of the compounds with a filed dose; 0% is about no effect
Lassa entry inh = Lassa virus entry inhibition; 1.2% of 300,000 active; Lassa virus pseudotype entry inhibition, cell reporter; Potency, µM (series often up to 37.9 µM), for inactives: at the top dose activity change, negative = inhibition, usual class: inhibitors; calls by dose curve; tested in HEK293 cells; also: potency is read from the fitted curve at half-maximal effect; % is scaled to controls: 0 for no effect and ±100 for the full control effect; nearly all actives have a fitted effect of over 50% in size
Shiga toxin inh = blocks Shiga toxin action in Vero cells. Vero cells, Shiga toxin protein synthesis inhibition reporter. 9.2% of 290,000 active. inhibition, % at 38.7 µM; in the data active = inhibition mostly above about 28%, no sharp cut-off; inactive = mostly below about 43%; also: 0% is about no effect
Pf growth 48h = P. falciparum growth inhibition at 48 hours (one generation); P. falciparum luciferase growth in erythrocytes, 48 h; Potency, µM (top dose mostly 28.7 µM), for inactives: top-dose activity change, negative = inhibition, most hits filed as inhibitors; 5.9% of 310,000 active; also: potency is read from the fitted curve at half-maximal effect; % is scaled to controls: 0 for no effect and ±100 for the full control effect
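Firefly luciferase activity from engineered P. falciparum reports growth; inhibitors lower the luminescent signal. Cultures contained 2% hematocrit erythrocytes at 0.1% final parasitemia.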
* hit, by the source's call; ? = inconclusive; nt = not tested or not shown; + = active, no number; [ ] = remark or other dose. Unless noted, calls follow the shape of the dose curve; as a rule, active = well fitted inhibition curve with a large enough effect; inconclusive = small, poorly fitted or top-dose-only effect, or another doubt; inactive = no such curve, though single readings can be large or run the other way.

SMILES	MARV entry inh	Pf growth 96h	Cycloheximide cs	Lassa entry inh	Shiga toxin inh	Pf growth 48h
CCCN(CC(=O)Nc1ccccc1C)C(=O)c1cccc(S(=O)(=O)N2CCc3ccccc3C2)c1	?	?	-3	?	12	?
Clc1ccc(Nc2ccc(-n3ccnc3)nn2)cc1Cl	-3%	1.9µM*	2	-20%	22	2.6µM*
COCCC(=O)N1CCCC(C(=O)c2ccc(C(F)(F)F)cc2)C1 (stereo unspecified)	-6%[46.1 µM]	13µM*	-1	-2%[46.1 µM]	7	-1%
CCCNC(=O)c1cn(CC)c2cc(N3CCN(C(=O)c4ccco4)CC3)c(F)cc2c1=O	nt	3.3µM*	2	nt	-10	?
CCNC(=O)COc1ccc(/C=C2\COc3ccccc3C2=O)cc1OC	?	-22%	2	15µM*	-4	?
Cc1ccccc1-c1nc2scc(CCNC(=O)c3ccco3)n2n1	nt	nt	nt	2%[46.1 µM]	nt	nt
CCCc1nnc2n1N=C(c1ccc(-c3cc(Cl)ccc3Cl)o1)CS2	nt	2%	21*	nt	+	24%
CC(=O)c1ccc(NC(=O)c2noc(C)c2[N+](=O)[O-])cc1	nt	23%	31*	nt	63*	-2%
CC(=O)Nc1nnc(CSCc2ccc(F)cc2)s1	nt	-18%	7	nt	11	22%
COC(=O)C1(Cc2cc(-c3cccnc3)no2)CCN(C(=O)OC(C)(C)C)CC1	nt	10µM*	10.0*	nt	12	?
COc1ccccc1Nc1nc(C)cc(=O)[nH]1	8%	-3%	-1	8%	84	15%
CCOC(=O)c1c(C)[nH]c(C(=O)COC(=O)CNC(=O)C2CCCCC2)c1C	-4%	46%	34*	-4%	146*	53%
CCCCn1nc(C(=O)NCC2COc3ccccc3O2)c2ccccc2c1=O (stereo unspecified)	nt	?	nt	nt	nt	10.4µM*
CN(C)c1ccc(C(=O)Nc2ccc(S(=O)(=O)NC3=NCCCCC3)cc2)cc1	2%	12µM*	-7	15%	-17	?
CN(CC1COc2ccccc2O1)C(=S)NC1CCCCC1 (stereo unspecified)	nt	?	25*	nt	59*	0%
CCN(CC1COc2ccccc2O1)C(=S)NCCCN(C)C (stereo unspecified)	nt	10µM*	-5	nt	-4	91%
CC1=C(CC(=O)c2ccc(Cl)cc2)C(=O)c2ccccc2C1=O	5%	?	27*	-27%	61*	0.17µM*
COc1ccc(CN(C)CC(=O)Nc2ccc(SC(F)F)cc2)cc1OC	?	?	-2	?	-5	-8%
O=C(O)c1nsc(Cl)c1Cl	-19%	?	-9	8%	-3	13%
CSc1nnc(-c2ccc(NC(N)=S)cc2)o1	nt	11%	14*	nt	22	8%
O=C1Nc2ccccc2C1Cc1nc2ccccc2c(=O)n1-c1ccccc1 (stereo unspecified)	nt	?	8	nt	5	?
CSc1nnc(-c2cccc(NC(=S)NN)c2)o1	nt	79%	6	nt	-1	?
C/C=C/c1ccc(OCC(=O)NCc2ccccc2OC)c(OC)c1	15%[46.1 µM]	?	1	?	-3	-19%
CCOC(=O)c1c(C)[nH]c(C(=O)COC(=O)CNC(=O)c2ccccc2Cl)c1C	17%	162%	56*	13%	109*	111%
CN(C)c1cccc(C(=O)Nc2cccc(S(=O)(=O)NC3=NCCC3)c2)c1	6%	56%	33*	11%	70*	40%
SMILES	MARV entry inh	Pf growth 96h	Cycloheximide cs	Lassa entry inh	Shiga toxin inh	Pf growth 48h
CCOC(=O)c1c(C)[nH]c(C(=O)COC(=O)CNC(=O)c2ccc(Br)cc2)c1C	?	59%	-1	2%	-5	0%
CCOc1cc(/C=C2\COc3ccccc3C2=O)ccc1OCC(=O)N(C)C	?	?	-3	?	-6	15µM*
O=C(NCCCn1ccnc1)c1ccc(Cl)c(Cl)c1	-2%	1%	1	-4%	-16	-3%
O=C(NC1CCCCC1)C1COc2ccccc2O1 (stereo unspecified)	3%	29%	nt	1%	nt	-7%
Cc1cc2nc(-c3cccnc3SCC(=O)NC3CC3)[nH]c2cc1C	nt	88%	23*	nt	52*	157%
Cc1onc(C(=O)NCCc2ccccc2)c1[N+](=O)[O-]	0%	22%	14	-6%	48	14%[0.00184 µM]
CCn1c(C)nc2cc(C(=O)NN=Cc3ccccc3OC(F)F)ccc21	-1%	nt	nt	18%	nt	nt
CCOC(=O)c1c(C)[nH]c(C(=O)COC(=O)[C@H](C)NC(=O)c2ccccc2Cl)c1C	0%	17%	28*	3%	49*	29%
O=C(c1ccc(C(F)(F)F)cc1)C1CCCN(C(=O)CN2C(=O)CSC2=O)C1 (stereo unspecified)	?	20%	25*	?	53*	35%
COc1ccc(/C=N/N2CCN(Cc3ccc(C)cc3)CC2)cc1Br	nt	-13%	-4	nt	nt	?
O=C1N(c2cccc(Cl)c2)C(c2cccnc2)N2CCCN12 (stereo unspecified)	0%[46.1 µM]	13µM*	11	24%[46.1 µM]	-4	5%
CCn1c(C)nc2cc(C(=O)NNC(=S)Nc3ccccc3OC)ccc21	nt	62%	20*	nt	33*	113%
CCn1cc(C(=O)NCc2cccc(F)c2)c(=O)c2cc(F)c(N3CCN(C(=O)c4ccco4)CC3)cc21	?	2.1µM*	-2	?	25	nt
Cc1cc2nc(-c3cccnc3SCC(=O)NCc3ccco3)[nH]c2cc1C	3%	44%	21*	?	42	0%
CCn1c(C)nc2cc(C(=O)N/N=C/c3ccccc3C)ccc21	?	?	41*	?	133*	-5%
O=C(NNC(=O)c1sc2cccc(Cl)c2c1Cl)NC1CCCCC1	?	-7%	-4	6%	-7	-9%
COc1cc(/C=C/C(=O)Nc2ccc(C(C)=O)cc2)cc(OC)c1OC	-1%	5%	11	-13%	-11	?
Cc1onc(C(=O)Nc2ccc(OC(F)(F)F)cc2)c1[N+](=O)[O-]	nt	?	57*	nt	89*	6%
COc1ccc(C(=O)NCc2nnc(SCC(=O)Nc3cc(C)on3)o2)cc1OC	0%	33%	-2	?	-17	35%[1.15 µM]
O=C(CSc1ncccc1-c1nc2ccccc2[nH]1)NCc1ccco1	13%	1%[5.75 µM]	40*	20%	56*	37%
Cc1noc(C)c1S(=O)(=O)Nc1ccc(C(=O)Nc2ccc(OC(F)(F)F)cc2)cc1	-1%	?	-11	nt	-5	-20%
COC(=O)C1(Cc2cc(-c3ccc(Cl)cc3)no2)CCN(C(=O)OC(C)(C)C)CC1	nt	65%	-1	nt	13	-8%
CCn1c(C)nc2cc(C(=O)N/N=C(\C)c3ccccc3O)ccc21	?	-6%	31*	-15%	85*	21%
Cc1cc(N2C(=O)C(O)=C(C(=O)c3cccs3)C2c2ccc(F)cc2)no1 (stereo unspecified)	-7%	52%	-3	-2%	31	39%
